# Sfp PPTase inh – qHTS Assay for Inhibitors of Bacillus subtilis Sfp phosphopantetheinyl transferase (PPTase); Biochemical Sfp PPTase activity, qHTS; Potency, µM, for the others: largest response in the series, negative = inhibition, most hits filed as inhibitors; 3.5% of 310,000 active;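 note: the enzyme is Sfp with the accession as filed and its product quenches rhodamine fluorescence; 0% = enzyme reaction without inhibitor and -100% = no enzyme wells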
#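 Sfp 15 nM + cpd, 15 min RT; start w/ rhodamine-CoA 5 uM, BHQ-2-YbbR 12.5 uM (final); 50 mM Hepes pH 7.6, 10 mM MgCl2, 0.01% NP-40, 0.01% BSA; read 525/598 nm at 0 and 30 min.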
# HP1b chromo inh – HTS for Inhibitors of HP1-beta Chromodomain Interactions with Methylated Histone Tails; AlphaScreen HP1-beta / biotin-H3K9me3 peptide binding; 0.56% of 390,000 active; AID 540317, 2011; Potency, µM (titrated, usually from 114 µM), inactives show at the highest dose activity change, negative = inhibition, hits mostly inhibitors; note: nearly all actives have a fitted effect of over 70% in size
# Target sequence (P83916 whole entry, looked up): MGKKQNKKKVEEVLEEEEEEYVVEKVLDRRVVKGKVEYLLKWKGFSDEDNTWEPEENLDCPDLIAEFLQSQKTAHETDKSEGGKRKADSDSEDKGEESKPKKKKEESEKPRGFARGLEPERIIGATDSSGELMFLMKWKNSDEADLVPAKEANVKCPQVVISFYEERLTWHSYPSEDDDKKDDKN
#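 AlphaScreen: HP1-beta (50 nM) preformed 30 min with biotin-H3(1-18)K9me3 peptide (50 nM) in PBS pH 7.4, 0.01% Tween-20. Compound added for 30 min at RT, then streptavidin donor/nickel chelate acceptor beads (10 ug/mL) for 30 min.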
# BAZ2B inh – qHTS Assay for Inhibitors of BAZ2B. Bromodomain adjacent to zinc finger domain protein 2B (Homo sapiens), Q9UIF8. AlphaScreen BAZ2B-H3K14Ac peptide displacement. Potency, µM (series often up to 114 µM), for the others: at the top dose activity change, negative = inhibition, hits mostly inhibitors. 4.4% of 360,000 active; note: % is set by controls: 0 for no effect and ±100 for the full control effect; nearly all actives have a fitted effect of over 60% in size
#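 AlphaScreen displacement: compounds (up to 110uM) incubated 30 min at room temperature with a preformed 50 nM BAZ2B/50 nM biotinylated H3K14Ac peptide complex in PBS pH 7.4 with Tween-20. Donor and acceptor beads at 10 ug/mL final added, 20 min light-protected before reading.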
# JMJD2A Tudor inh – qHTS Assay for Inhibitors of JMJD2A-Tudor Domain | AlphaScreen JMJD2A-Tudor / H3K4me3 peptide binding | AID 504339, 2011 | 4.4% of 390,000 active | Potency, µM (series often up to 114 µM), for the others: at the highest dose activity change, negative = inhibition, hits mostly inhibitors; note: % is set by controls: 0 for no effect and ±100 for the full control effect; nearly all actives have a fitted effect of over 50% in size
# G9a block – qHTS Assay for Inhibitors of Histone Lysine Methyltransferase G9a; Histone-lysine N-methyltransferase EHMT2 (Homo sapiens), Q96KQ7; G9a H3K9 monomethylation, AlphaScreen, 2 h; Potency, µM (doses to about 102 µM), inactives show top-dose activity, negative = inhibition, usual class: inhibitors; 8.8% of 350,000 active; note: % is set by controls: 0 for no effect and ±100 for the full control effect; nearly all actives have a fitted effect of over 75% in size
# Target sequence (Q96KQ7 913-1193 limits assumed): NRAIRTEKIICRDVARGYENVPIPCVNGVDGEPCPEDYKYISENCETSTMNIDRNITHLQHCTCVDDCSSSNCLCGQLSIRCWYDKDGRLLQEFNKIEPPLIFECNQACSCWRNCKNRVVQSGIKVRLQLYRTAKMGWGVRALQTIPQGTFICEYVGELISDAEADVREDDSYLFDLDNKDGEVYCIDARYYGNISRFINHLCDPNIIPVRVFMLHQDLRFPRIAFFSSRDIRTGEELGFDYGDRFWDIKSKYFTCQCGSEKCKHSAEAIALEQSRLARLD
#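 AlphaScreen read-out: biotin-H3K9 peptide (500 nM) methylation by 20 nM enzyme with 20 uM SAM, 2 h at room temperature after 15 min compound preincubation; anti-monomethyl H3K9 antibody plus donor/acceptor beads, 10 min dark.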
# L3MBTL1 block – qHTS Assay for the Inhibitors of L3MBTL1; 0.66% of 230,000 active; Potency, µM (doses to about 57.1 µM), for inactives: at the highest dose activity, negative = inhibition, actives largely listed as inhibitors; Lethal(3)malignant brain tumor-like protein 1 (Homo sapiens), Q9Y468; AlphaScreen L3MBTL1–H3K9me1 peptide binding; AID 485360, 2010; note: % is set by controls: 0 for no effect and ±100 for the full control effect; nearly all actives have a fitted effect of over 60% in size
#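 AlphaScreen assay: L3MBTL1 (50 nM final) was preincubated 30 min at room temperature with biotinylated H3(1-15)K9me1 peptide (75 nM final), then 30 min with library compounds; streptavidin donor and nickel chelate acceptor beads (10 ug/mL final) added, 30 min dark.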
# Numbers without * were called inactive; ? = inconclusive; . = not tested or not shown; [ ] = dose if it differs, or a comment. Sampled rows, rich in hits. Any-hit rate of the full collection: about 12%. Calls come from the whole dose curve; as a rule, active = well fitted curve in the direction sought with a large enough effect; inconclusive = small, poorly fitted or top-dose-only effect, or another doubt; inactive = no such curve, though single readings can be large; an effect the other way counts as inactive or inconclusive. Potency is the fitted concentration of half-maximal effect.
SMILES,Sfp PPTase inh,HP1b chromo inh,BAZ2B inh,JMJD2A Tudor inh,G9a block,L3MBTL1 block
Cn1c(N)c(C(=O)COC(=O)Cc2ccsc2)c(=O)n(C)c1=O,-6%,23%,32%,-8%,45µM*,7%
O=[N+]([O-])c1ccc(O)c2ncccc12,-25%,-4%,3.5µM*,22µM*,?,?
N#Cc1c(N)sc(=S)c2c1CCCC2,32µM*,?,40µM*,?,7.1µM*,-4%
CCOc1cccc(CN2CCN(c3cccc(C(F)(F)F)c3)CC2)c1O,?,18%,-15%,-23%,-36%[12.7 µM],-7%
COc1ccc(Cl)cc1NC(=O)CN(C)C(=O)Cc1ccsc1,.,40%,-4%,-10%,28µM*,1%
CC(C)C(=O)NC(c1ccc(N(C)C)cc1)c1c(O)ccc2ccccc12 (configuration not stated),12%,60%,-26%,-23%,2.2µM*,.
O=C(CCN1C(=O)C2CC=C(Cl)CC2C1=O)NCc1ccccc1 (configuration not stated),4%,27%,-5%,-2%,18µM*,-4%
COCCCNC(=O)Cn1c(=O)n(-c2cccc(C)c2)c(=O)c2c3c(sc21)CN(C(C)=O)CC3,.,15%,-1%,-7%,-5%[59 µM],.
COc1ccc(N2C(=O)CN=C2Nc2nc(C)cc(C)n2)cc1OC,-18%,1%,?,79µM*,-28%,.
Cc1cc2c(s1)c1cnn(Cc3c(F)cccc3C(F)(F)F)c(=O)c1n2C,.,.,.,-16%,.,.
CCC(=O)Oc1c(Sc2ccc(C)cc2)c(C)nn1-c1ccccc1,.,49%,10%,-13%,10µM*,.
CCc1c(C)sc(NC(=O)c2ccccc2[N+](=O)[O-])c1C(N)=O,-21%,15%,-6%,-6%,45µM*,-5%
C[C@@H]1NC(=O)[C@H](CCCN=C(N)N)NC(=O)c2cc([N+](=O)[O-])cc(I)c2NCCC[C@@H](C(N)=O)NC1=O,-5%,1%,-8%,-19%,56µM*,3%
COc1ccc(S(=O)(=O)O)cc1P(=O)(c1ccccc1)c1ccccc1,17%,16%,-13%,-17%,3%,.
COc1cccc(/C=N/NC(=O)C(=O)NCc2cccnc2)c1O,23%,31%,20µM*,?,32%[59 µM],?
O=C(/C=C/c1ccc[nH]1)c1ccc(F)cc1,-14%,8%,-26%,-23%,7%,-21%
COc1cc(Cl)c(C)cc1NC(=O)c1cnc(N2CCOCC2)c2ccccc12,.,16%[57 µM],1%,-8%,27%[59 µM],.
Cc1ccc(/C=C/C(=O)OCC(=O)NCCN2C(=O)CSC2=O)cc1,-8%,22%,-3%,-4%,-13%,.
Cc1[nH]c2ccccc2c1/C=N/NC(=O)c1cccs1,-22%,14%,?,?,?,-19%
CCCN(CC(=O)Nc1cccc(Br)c1)CC(=O)Nc1ccc(F)c(F)c1F,21%,58%,15%,-3%,11µM*,14%
C/C(CC1(O)/C(=N/O)CCc2nonc21)=N\O (configuration not stated),11%,15%,4%,16µM*,40µM*,-4%
NC(=S)N/N=C/c1ccc(-n2nncc2-c2ccc(Cl)cc2)cc1,-2%,-9%,?,?,45µM*,.
CCC(=O)NCCn1c(C)cc2ccccc21,4%,1%,-5%,-23%,45µM*,2%
N#CC1=C(N)Oc2n[nH]c(-c3ccc(F)cc3)c2C1c1cccnc1 (configuration not stated),1%,18%,1%,-25%,?,.
CC(=O)c1cccc(NC(=O)c2ccc3nc(C(C)C)oc3c2)c1,.,11%[57 µM],-7%,-13%,3%[59 µM],.
SMILES,Sfp PPTase inh,HP1b chromo inh,BAZ2B inh,JMJD2A Tudor inh,G9a block,L3MBTL1 block
N#Cc1cc2c(OCC(O)CN3CCN(C(c4ccccc4)c4ccccc4)CC3)cccc2[nH]1 (configuration not stated),?,.,.,.,-42%[59 µM],.
CCN(CC)c1ccc(NC(=O)/C=C\c2ccccc2Cl)cc1,-4%,-12%,?,?,3.5µM*,-24%
COc1ccc(S(=O)(=O)c2cnc3ccc(Cl)cc3c2N2CCCCC2C)cc1 (configuration not stated),.,31%,-15%,-3%,0%[59 µM],.
O=C(Nc1ccccc1)N(Cc1cccs1)c1ccc(F)cc1,.,47%,1%,-9%,4%[59 µM],.
CCn1cc(C(=O)N2CCN(c3ccccc3OC)CC2)c(=O)c2cc(S(=O)(=O)N3CCC(C)CC3)ccc21,.,0%,.,-27%,-7%[59 µM],.
Cc1c(C#N)c(O)[nH]c(=O)c1N=Nc1ccc(Cl)c(C(=O)O)c1,13%,29%,1%,3%,14%[2.33 µM],.
CC(=O)C1=C(C)NC(SCC(=O)c2ccc(Cl)c(Cl)c2)=C(C#N)C1c1ccco1 (configuration not stated),3.5µM*,19%,.,?,?,-29%
COc1ccc(N2CCN(C(=O)C3Cc4ccccc4CN3C(=O)c3ccccc3)CC2)cc1 (configuration not stated),14%,-12%,?,-35%,50µM*,.
Cc1ccc(S(=O)(=O)Nc2ccc(O)c3ncccc23)cc1,4%,7%,22µM*,40µM*,?,.
CC12CCC(C(=O)N(CC(O)CN3CCN(Cc4ccccc4)CC3)C1=O)C2(C)C (configuration not stated),-9%,26%,?,-6%,-48%[12.7 µM],-8%
COc1ccc(-c2csc3nc(-c4cccnc4)nc(Cl)c23)cc1OC,25µM*,23%,-3%,-21%,?,-16%
C=C(C)C(O)/C=C/c1ccc(C(F)(F)F)cc1 (configuration not stated),15%,.,.,.,.,.
CCN(CC)S(=O)(=O)c1ccc2c(c1)N(CC(=O)Nc1cccc(C)c1C)C(=O)C1CCCN21 (configuration not stated),.,26%,6%,9%,-32%[59 µM],.
S=C(N/N=C/c1cccc2ccccc12)Nc1cccc(Cl)c1,18%,9%,79µM*,-20%,-1%,-24%

# Source: PubChem BioAssay (National Center for Advancing Translational Sciences (NCATS))
